The record followed here is article PMC7862700, “An all-to-all approach to the identification of sequence-specific readers for epigenetic DNA modifications on cytosine”.

Holding throughout (experiment): DAPPL (digital affinity profiling via proximity ligation, sequencing); 10 mM Tris-HCl pH 7.5, 50 mM NaCl, 1 mM DTT, 4% glycerol, room temperature, 30 min; GST-TFs on glutathione beads, 16-mer random dsDNA library, 0.1% formaldehyde crosslink after washing; high values mean tight binding
What all share (conditions): protein: recombinant; tags: N-terminal GST; dsDNA, one strand shown

The target of one test is T1, FLI1 (Homo sapiens, UniProt Q01543 1-452).
T1 sequence: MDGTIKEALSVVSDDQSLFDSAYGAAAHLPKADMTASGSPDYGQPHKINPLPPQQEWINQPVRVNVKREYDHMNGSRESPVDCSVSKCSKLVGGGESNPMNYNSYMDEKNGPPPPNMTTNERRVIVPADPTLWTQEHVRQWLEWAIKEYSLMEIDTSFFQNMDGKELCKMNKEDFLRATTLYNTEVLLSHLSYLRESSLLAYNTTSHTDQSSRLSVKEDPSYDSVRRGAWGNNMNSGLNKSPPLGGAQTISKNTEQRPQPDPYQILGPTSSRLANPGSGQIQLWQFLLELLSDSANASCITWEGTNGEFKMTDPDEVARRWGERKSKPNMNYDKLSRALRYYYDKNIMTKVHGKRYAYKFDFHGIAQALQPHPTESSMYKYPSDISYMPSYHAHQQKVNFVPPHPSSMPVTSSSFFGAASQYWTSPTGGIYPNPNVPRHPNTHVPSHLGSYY
In outline:
(§1)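 Binding signal is given per hexamer as its read frequency for a factor divided by its frequency in the tag-only sample. GST-fused human transcription factors were expressed in yeast, captured on glutathione beads, barcoded with DNA and pooled with that sample, then incubated with 200 nmole of a 16-mer random double-stranded DNA library in Tris/NaCl/DTT/glycerol buffer for 30 min at room temperature. The pools were then washed, crosslinked, proximity-ligated, amplified by PCR and sequenced on an Illumina NextSeq500.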

The target of another test is T2, ELK1 (Homo sapiens, UniProt P19419 1-428).
T2 sequence: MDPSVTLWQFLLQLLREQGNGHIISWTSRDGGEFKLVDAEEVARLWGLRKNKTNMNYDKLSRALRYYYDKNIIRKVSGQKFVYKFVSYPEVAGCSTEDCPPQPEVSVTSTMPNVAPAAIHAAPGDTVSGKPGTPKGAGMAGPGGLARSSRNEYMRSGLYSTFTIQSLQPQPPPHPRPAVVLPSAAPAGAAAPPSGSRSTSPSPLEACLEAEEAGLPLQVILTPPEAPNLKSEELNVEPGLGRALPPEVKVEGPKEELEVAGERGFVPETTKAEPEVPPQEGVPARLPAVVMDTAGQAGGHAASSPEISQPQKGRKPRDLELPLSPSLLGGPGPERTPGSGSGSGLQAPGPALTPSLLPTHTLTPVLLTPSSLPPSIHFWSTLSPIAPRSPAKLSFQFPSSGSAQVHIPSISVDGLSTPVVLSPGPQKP
A digest of the protocol: as §1

The target in the next test is T3, GABPA (Homo sapiens, UniProt Q06546 1-454).
T3 sequence: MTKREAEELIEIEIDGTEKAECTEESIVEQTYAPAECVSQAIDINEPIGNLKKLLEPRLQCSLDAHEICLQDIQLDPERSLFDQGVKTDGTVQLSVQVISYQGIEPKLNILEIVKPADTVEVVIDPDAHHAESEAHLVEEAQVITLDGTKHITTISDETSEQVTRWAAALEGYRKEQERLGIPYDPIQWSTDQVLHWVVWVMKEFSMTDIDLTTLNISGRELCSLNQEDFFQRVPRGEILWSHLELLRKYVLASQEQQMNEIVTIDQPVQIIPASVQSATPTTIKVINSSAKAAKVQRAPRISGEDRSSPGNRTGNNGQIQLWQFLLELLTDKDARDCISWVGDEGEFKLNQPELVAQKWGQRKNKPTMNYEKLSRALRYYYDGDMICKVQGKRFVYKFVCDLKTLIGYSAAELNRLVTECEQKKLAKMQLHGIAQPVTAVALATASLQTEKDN
A digest of the protocol:
as §1

In another test the target is T4, ERG (Homo sapiens, UniProt P11308 1-479).
T4 sequence: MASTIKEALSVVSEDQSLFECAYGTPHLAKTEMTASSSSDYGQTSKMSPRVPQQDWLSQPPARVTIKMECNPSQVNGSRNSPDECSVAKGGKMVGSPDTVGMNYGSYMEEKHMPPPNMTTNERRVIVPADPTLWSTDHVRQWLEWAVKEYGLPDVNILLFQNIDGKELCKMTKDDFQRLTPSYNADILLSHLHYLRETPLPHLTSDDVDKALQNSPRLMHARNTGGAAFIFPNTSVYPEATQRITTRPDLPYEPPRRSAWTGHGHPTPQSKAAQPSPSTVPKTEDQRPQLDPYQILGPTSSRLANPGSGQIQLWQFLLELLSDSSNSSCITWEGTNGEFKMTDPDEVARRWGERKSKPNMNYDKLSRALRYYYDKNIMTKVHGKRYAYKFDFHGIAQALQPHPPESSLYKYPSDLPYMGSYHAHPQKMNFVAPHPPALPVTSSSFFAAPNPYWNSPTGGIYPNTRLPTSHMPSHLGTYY
A digest of the protocol:
as §1

Another test concerns the target ELF1 (Homo sapiens, UniProt P32519 1-619). In outline: as §1
For another test, the target named is T5, EHF (Homo sapiens, UniProt Q9NZC4 1-300).
T5 sequence: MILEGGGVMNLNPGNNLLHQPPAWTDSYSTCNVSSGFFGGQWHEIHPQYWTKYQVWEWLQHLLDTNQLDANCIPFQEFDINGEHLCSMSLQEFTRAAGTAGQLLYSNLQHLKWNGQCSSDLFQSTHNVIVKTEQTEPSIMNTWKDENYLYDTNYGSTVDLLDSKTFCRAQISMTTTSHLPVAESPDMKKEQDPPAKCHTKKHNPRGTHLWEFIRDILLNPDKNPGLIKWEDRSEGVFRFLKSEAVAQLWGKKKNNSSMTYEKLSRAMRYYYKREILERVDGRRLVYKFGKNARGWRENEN
A digest of the protocol:
as §1

In another test the target is SPI1 (Homo sapiens, UniProt P17947 1-270). In outline: as §1
In the next test the target is SPIB (Homo sapiens, UniProt Q01892 1-262). A digest of the protocol: as §1
In the next test the target is T6, ELK3 (Homo sapiens, UniProt P41970 1-407).
T6 sequence: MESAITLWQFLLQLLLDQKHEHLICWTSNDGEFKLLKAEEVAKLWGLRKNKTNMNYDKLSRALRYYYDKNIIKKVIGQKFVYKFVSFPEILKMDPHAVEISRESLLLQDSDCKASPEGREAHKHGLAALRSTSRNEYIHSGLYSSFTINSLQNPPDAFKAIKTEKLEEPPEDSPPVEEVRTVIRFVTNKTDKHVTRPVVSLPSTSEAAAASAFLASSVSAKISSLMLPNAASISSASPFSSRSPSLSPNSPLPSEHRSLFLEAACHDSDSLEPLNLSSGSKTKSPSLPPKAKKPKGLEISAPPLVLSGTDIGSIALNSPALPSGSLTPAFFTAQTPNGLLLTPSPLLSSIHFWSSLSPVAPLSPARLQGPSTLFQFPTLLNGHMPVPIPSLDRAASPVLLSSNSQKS
In outline: as §1

ELF1, sequence (P32519 whole entry): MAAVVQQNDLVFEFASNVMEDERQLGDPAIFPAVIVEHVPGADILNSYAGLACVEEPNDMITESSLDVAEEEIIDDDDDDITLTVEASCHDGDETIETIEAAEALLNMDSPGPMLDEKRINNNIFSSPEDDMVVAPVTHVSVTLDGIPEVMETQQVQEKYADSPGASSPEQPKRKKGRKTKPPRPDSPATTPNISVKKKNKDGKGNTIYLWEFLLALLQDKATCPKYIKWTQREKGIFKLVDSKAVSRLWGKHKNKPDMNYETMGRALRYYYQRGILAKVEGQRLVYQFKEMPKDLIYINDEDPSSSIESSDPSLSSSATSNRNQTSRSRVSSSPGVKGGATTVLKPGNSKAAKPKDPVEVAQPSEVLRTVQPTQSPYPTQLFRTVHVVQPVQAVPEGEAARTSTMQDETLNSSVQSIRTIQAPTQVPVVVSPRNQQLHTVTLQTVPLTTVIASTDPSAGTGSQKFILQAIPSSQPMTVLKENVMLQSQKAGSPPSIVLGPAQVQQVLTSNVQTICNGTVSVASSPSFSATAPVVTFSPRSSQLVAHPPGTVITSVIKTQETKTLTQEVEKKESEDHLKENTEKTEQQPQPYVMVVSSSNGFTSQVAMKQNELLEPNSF
SPIB, sequence (Q01892 whole entry): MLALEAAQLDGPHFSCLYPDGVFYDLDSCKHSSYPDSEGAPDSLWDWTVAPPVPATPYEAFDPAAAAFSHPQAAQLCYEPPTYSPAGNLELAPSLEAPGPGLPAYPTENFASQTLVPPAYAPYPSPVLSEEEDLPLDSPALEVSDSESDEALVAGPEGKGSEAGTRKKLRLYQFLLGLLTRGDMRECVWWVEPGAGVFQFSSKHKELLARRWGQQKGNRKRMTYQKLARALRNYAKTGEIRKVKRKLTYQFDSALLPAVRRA

Turning to ATCTGG, the binding signal was 1.19 fold enrichment (6-mer frequency, TF over GST control) with FLI1; 1.01 fold enrichment (6-mer frequency, TF over GST control) with ELK1; 1.17 fold enrichment (6-mer frequency, TF over GST control) with GABPA; 1.14 fold enrichment (6-mer frequency, TF over GST control) with ERG; 1.18 fold enrichment (6-mer frequency, TF over GST control) in the test with ELF1; 1.12 fold enrichment (6-mer frequency, TF over GST control) in the test with EHF. The binding signal with SPI1 was 1.12 fold enrichment (6-mer frequency, TF over GST control); with SPIB, 1.14 fold enrichment (6-mer frequency, TF over GST control); with ELK3, 1.09 fold enrichment (6-mer frequency, TF over GST control).
On to TTTTCT, for which the binding signal in the test with FLI1 is 1.31 fold enrichment (6-mer frequency, TF over GST control); with ELK1 it was 1.29 fold enrichment (6-mer frequency, TF over GST control); with GABPA it was 1.27 fold enrichment (6-mer frequency, TF over GST control); with ERG, 1.34 fold enrichment (6-mer frequency, TF over GST control); with ELF1, 1.29 fold enrichment (6-mer frequency, TF over GST control); in the test with EHF it was 1.46 fold enrichment (6-mer frequency, TF over GST control). Moreover, the binding signal with SPI1 is 1.45 fold enrichment (6-mer frequency, TF over GST control); with SPIB, 1.18 fold enrichment (6-mer frequency, TF over GST control); in the test with ELK3, 1.31 fold enrichment (6-mer frequency, TF over GST control).
TCAAAA: the binding signal with FLI1 was 1.12 fold enrichment (6-mer frequency, TF over GST control); with ELK1 it was 1.12 fold enrichment (6-mer frequency, TF over GST control); with GABPA, 1.23 fold enrichment (6-mer frequency, TF over GST control); with ERG, 1.14 fold enrichment (6-mer frequency, TF over GST control); with ELF1, 1.19 fold enrichment (6-mer frequency, TF over GST control); with EHF, 1.1 fold enrichment (6-mer frequency, TF over GST control). The binding signal is 1.3 fold enrichment (6-mer frequency, TF over GST control) with SPI1; 1.15 fold enrichment (6-mer frequency, TF over GST control) with SPIB; 1.17 fold enrichment (6-mer frequency, TF over GST control) in the test with ELK3.
Turning to ACGTCC, the binding signal is 1.59 fold enrichment (6-mer frequency, TF over GST control) in the test with FLI1; 1.58 fold enrichment (6-mer frequency, TF over GST control) with ELK1; 1.61 fold enrichment (6-mer frequency, TF over GST control) with GABPA; 1.67 fold enrichment (6-mer frequency, TF over GST control) in the test with ERG; 1.55 fold enrichment (6-mer frequency, TF over GST control) with ELF1; 1.63 fold enrichment (6-mer frequency, TF over GST control) with EHF. The binding signal in the test with SPI1 is 1.49 fold enrichment (6-mer frequency, TF over GST control); with SPIB, 1.72 fold enrichment (6-mer frequency, TF over GST control); with ELK3 it was 1.85 fold enrichment (6-mer frequency, TF over GST control).
In the case of AGCTCC, the binding signal in the test with FLI1 is 1.38 fold enrichment (6-mer frequency, TF over GST control); with ELK1, 1.23 fold enrichment (6-mer frequency, TF over GST control); with GABPA it was 1.32 fold enrichment (6-mer frequency, TF over GST control); in the test with ERG it was 1.2 fold enrichment (6-mer frequency, TF over GST control); in the test with ELF1, 1.28 fold enrichment (6-mer frequency, TF over GST control); with EHF, 1.31 fold enrichment (6-mer frequency, TF over GST control). Further, the binding signal with SPI1 is 1.25 fold enrichment (6-mer frequency, TF over GST control); with SPIB, 1.21 fold enrichment (6-mer frequency, TF over GST control); with ELK3 it was 1.17 fold enrichment (6-mer frequency, TF over GST control).
As to ATCTGC, the binding signal with FLI1 was 1.3 fold enrichment (6-mer frequency, TF over GST control); with ELK1, 1.28 fold enrichment (6-mer frequency, TF over GST control); in the test with GABPA, 1.47 fold enrichment (6-mer frequency, TF over GST control); with ERG, 1.37 fold enrichment (6-mer frequency, TF over GST control); with ELF1, 1.45 fold enrichment (6-mer frequency, TF over GST control); in the test with EHF, 1.34 fold enrichment (6-mer frequency, TF over GST control). For the same sequence, the binding signal with SPI1 is 1.44 fold enrichment (6-mer frequency, TF over GST control); with SPIB it was 1.41 fold enrichment (6-mer frequency, TF over GST control); in the test with ELK3, 1.34 fold enrichment (6-mer frequency, TF over GST control).
As for CTGACT, the binding signal with FLI1 is 1.25 fold enrichment (6-mer frequency, TF over GST control); in the test with ELK1 it was 1.26 fold enrichment (6-mer frequency, TF over GST control); in the test with GABPA it was 1.29 fold enrichment (6-mer frequency, TF over GST control); with ERG it was 1.22 fold enrichment (6-mer frequency, TF over GST control); with ELF1, 1.32 fold enrichment (6-mer frequency, TF over GST control); with EHF, 1.31 fold enrichment (6-mer frequency, TF over GST control). The binding signal in the test with SPI1 was 1.27 fold enrichment (6-mer frequency, TF over GST control); with SPIB, 1.43 fold enrichment (6-mer frequency, TF over GST control); in the test with ELK3, 1.26 fold enrichment (6-mer frequency, TF over GST control).
Turning to ATGTAA, the binding signal with FLI1 is 1.38 fold enrichment (6-mer frequency, TF over GST control); with ELK1 it was 1.29 fold enrichment (6-mer frequency, TF over GST control); with GABPA it was 1.13 fold enrichment (6-mer frequency, TF over GST control); with ERG, 1.29 fold enrichment (6-mer frequency, TF over GST control); with ELF1 it was 1.23 fold enrichment (6-mer frequency, TF over GST control); with EHF, 1.32 fold enrichment (6-mer frequency, TF over GST control). For the same sequence, the binding signal with SPI1 is 1.23 fold enrichment (6-mer frequency, TF over GST control); in the test with SPIB it was 1.33 fold enrichment (6-mer frequency, TF over GST control); in the test with ELK3 it was 1.22 fold enrichment (6-mer frequency, TF over GST control).
